# Laboratory results published in PubChem BioAssay AID624141 (Broad Institute, 2012).
# Screen size: about 17,000 compounds; about 260 (1.5%) were called active.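 How the source made its calls: active means spot fluorescence over background with P-value below 7% in all four replicate spots, showing protein binding; inactive means the rest.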 Only a selection was taken, and actives are over-represented in it overall.
# Molecular target: Myc proto-oncogene protein (Homo sapiens) (UniProt P01106)
# Test: binders of human c-Myc, primary screen, biochemical, small molecule microarray, anti-His fluorescence (AID 624141)
# Details: His-c-Myc binding
# Sequence of Myc proto-oncogene protein (Homo sapiens) (P01106 whole entry, looked up): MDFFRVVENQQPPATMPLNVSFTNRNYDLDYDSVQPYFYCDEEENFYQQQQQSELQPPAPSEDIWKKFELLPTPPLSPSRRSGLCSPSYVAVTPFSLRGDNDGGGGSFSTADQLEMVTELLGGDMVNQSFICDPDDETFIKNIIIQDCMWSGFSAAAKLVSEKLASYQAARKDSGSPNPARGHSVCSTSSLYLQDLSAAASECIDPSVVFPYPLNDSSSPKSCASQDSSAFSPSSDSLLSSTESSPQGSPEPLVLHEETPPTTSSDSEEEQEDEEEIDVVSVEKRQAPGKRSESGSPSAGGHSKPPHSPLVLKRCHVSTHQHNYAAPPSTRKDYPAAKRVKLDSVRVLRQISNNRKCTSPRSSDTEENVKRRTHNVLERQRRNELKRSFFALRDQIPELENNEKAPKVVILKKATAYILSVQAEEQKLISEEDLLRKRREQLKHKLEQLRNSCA
row,SMILES,outcome
1,Cn1c(OCc2cccnc2)nc2c1c(=O)n(Cc1ccc(Cl)c(Cl)c1)c(=O)n2C,inactive
2,C[C@H]1CN([C@@H](C)CO)C(=O)c2cccc(NC(=O)Nc3ccccc3)c2O[C@@H]1CN(C)S(=O)(=O)c1ccc(F)cc1,inactive
3,C[C@H]1CCCCO[C@@H](CN(C)C(=O)c2ccccc2)[C@@H](C)CN([C@@H](C)CO)C(=O)c2cc(NS(=O)(=O)c3ccccc3)ccc2O1,inactive
4,C[C@@H]1CN([C@H](C)CO)C(=O)c2cc(NS(=O)(=O)c3cn(C)cn3)ccc2O[C@@H](C)CCCCO[C@H]1CN(C)C,inactive
5,Cc1nn(-c2ccccc2)c(CC(C)(C)C(=O)O)c1C(=O)O,inactive
6,Cc1cc(C)cc(Oc2c(C(F)(F)F)oc3cc(OCC(=O)O)ccc3c2=O)c1,active
7,OC1(c2ccc3c(c2)OCO3)OCC2C(c3ccc4c(c3)OCO4)OCC21O (centres undefined),inactive
8,C[C@@H]1CN([C@H](C)CO)C(=O)Cc2cc(NC(=O)C3CC3)ccc2O[C@H]1CN(C)Cc1ccc(Cl)c(Cl)c1,active
9,CNC[C@@H]1Oc2c(NC(=O)Nc3ccccc3)cccc2C(=O)N([C@@H](C)CO)C[C@@H]1C,inactive
10,Cc1noc(C)c1NC(=O)Nc1ccc2c(c1)CC(=O)N([C@@H](C)CO)C[C@@H](C)[C@@H](CN(C)C(=O)NC(C)C)O2,inactive
11,C[C@H]1CCCCO[C@H](CN(C)C(=O)CCC(F)(F)F)[C@@H](C)CN([C@@H](C)CO)C(=O)c2cc(NC(=O)Nc3ccc4c(c3)OCO4)ccc2O1,inactive
12,C[C@@H]1CN([C@H](C)CO)C(=O)c2cc(NC(=O)c3ccncc3)ccc2O[C@@H]1CN(C)C(=O)Nc1ccc(F)cc1,inactive
13,COc1ccc(C#Cc2ccc3c(c2)[C@]2(C(=O)N3)[C@H](c3ccccc3OCCO)N3[C@H](c4ccccc4)[C@H](c4ccccc4)OC(=O)[C@H]3[C@@H]2C(=O)N2CCCCCCC2)cc1,active
14,Cc1cccc(OCCCC(=O)Nc2sc3c(c2C(N)=O)CCCC3)c1C,inactive
15,O=C1O[C@@H](c2ccccc2)[C@@H](c2ccccc2)N2[C@@H](c3ccc(O)cc3)[C@]3(C(=O)Nc4ccccc43)[C@@H](C(=O)O)[C@H]12,inactive
16,C[C@@H]1CN([C@H](C)CO)C(=O)c2cc(NC(=O)Nc3ccc4c(c3)OCO4)ccc2O[C@@H]1CN(C)Cc1ccc(C(F)(F)F)cc1,inactive
17,C[C@@H]1CN([C@H](C)CO)C(=O)c2cccc(NC(=O)Nc3ccccc3)c2O[C@@H]1CN(C)C(=O)NC1CCCCC1,inactive
18,C[C@@H]1CN([C@@H](C)CO)C(=O)c2cc(NC(=O)C3CCCCC3)ccc2O[C@@H](C)CCCCO[C@@H]1CN(C)Cc1ccc(C(=O)O)cc1,inactive
19,Cc1cc(OCC(=O)Nc2ccccc2C(N)=O)cc(C)c1Br,inactive
20,C[C@@H]1CCCCO[C@H](CN(C)C(=O)Nc2ccccc2)[C@H](C)CN([C@@H](C)CO)C(=O)c2cc(N(C)C)ccc2O1,inactive
21,CNC[C@H]1OCCCC[C@@H](C)Oc2ccc(NC(=O)c3ccccc3)cc2C(=O)N([C@@H](C)CO)C[C@H]1C,inactive
22,C[C@H]1CN([C@@H](C)CO)C(=O)c2cc(NS(=O)(=O)c3ccccc3)ccc2O[C@@H]1CN(C)C(=O)NC1CCCCC1,inactive
23,CC(C)NC(=O)N(C)C[C@H]1Oc2ccc(NC(=O)CCC(F)(F)F)cc2CC(=O)N([C@@H](C)CO)C[C@@H]1C,inactive
24,CNC[C@@H]1OCCCC[C@H](C)Oc2ccc(NC(=O)Nc3ccccc3)cc2C(=O)N([C@H](C)CO)C[C@H]1C,inactive
25,C[C@@H]1CCCCO[C@H](CN(C)Cc2ccccc2)[C@H](C)CN([C@@H](C)CO)C(=O)c2cc(NS(=O)(=O)c3ccccc3)ccc2O1,inactive

row,SMILES,outcome
1,C[C@H](CO)N1C[C@H](C)[C@@H](CN(C)C(=O)NC2CCCCC2)Oc2c(NC(=O)Nc3ccc(F)cc3)cccc2C1=O,inactive
2,Cc1noc(C)c1NC(=O)N(C)C[C@@H]1Oc2ccc(NC(=O)C3CC3)cc2C(=O)N([C@H](C)CO)C[C@@H]1C,inactive
3,CCn1c2ccccc2c2nnc(SCC(=O)O)nc21,inactive
4,CC(C)NC(=O)N(C)C[C@@H]1OCCCC[C@@H](C)Oc2ccc(NC(=O)Nc3ccccc3)cc2C(=O)N([C@H](C)CO)C[C@@H]1C,inactive
5,C[C@H]1CN([C@@H](C)CO)C(=O)Cc2cc(NC(=O)Nc3ccccc3)ccc2O[C@H]1CN(C)Cc1ccncc1,inactive
6,C[C@H](CO)N1C[C@H](C)[C@H](CN(C)CC2CC2)Oc2ccc(NC(=O)c3ccncc3)cc2C1=O,inactive
7,C/C=C(\C)C(=O)OC(/C=C/C(O)C(C)O)C1C=CC(=O)O1 (centres undefined),inactive
8,NC(=O)NCC#Cc1ccc2c(c1)[C@]1(C(=O)N2)[C@H](C(=O)Nc2nc3ccccc3s2)[C@H]2C(=O)O[C@H](c3ccccc3)[C@H](c3ccccc3)N2[C@@H]1c1ccc(OCCO)cc1,inactive
9,C/C=C1/[C@H](O[C@@H]2O[C@H](CO)[C@@H](O)[C@H](O)[C@H]2O)OC=C2C(=O)O[C@@H]3C[C@@H](C(C)CO)[C@H](COC(=O)C[C@H]21)[C@H]3C (some centres undefined),inactive
10,CN(C)c1nc(SCCO)nc(N(C)C)n1,inactive
11,O=C1O[C@@H](c2ccccc2)[C@@H](c2ccccc2)N2[C@@H](c3ccccc3OCCO)[C@]3(C(=O)Nc4ccc(C#CC5(O)CCCCCC5)cc43)[C@@H](C(=O)N3CCCCCCC3)[C@H]12,inactive
12,CCCCCc1ccc(/C=C/C(=O)Nc2ccccc2C(=O)O)cc1,active
13,C[C@H]1CN([C@@H](C)CO)C(=O)c2cc(NC(=O)Cn3cnnn3)ccc2O[C@@H]1CN(C)S(=O)(=O)c1cccs1,inactive
14,CC(=O)Nc1ccc(C(=O)CSc2nnc(C)s2)cc1,inactive
15,Cc1cc2c(=O)n(C)c(SCC(=O)c3cc4ccccc4o3)nc2s1,inactive
16,OC[C@@]1(O)CO[C@H](OC[C@H]2O[C@@H](OC(CCCCc3ccc(O)cc3)CCc3ccc(O)cc3)[C@H](O[C@H]3OC[C@](O)(CO)[C@H]3O)[C@@H](O)[C@@H]2O)[C@@H]1O (some centres undefined),inactive
17,Cc1ccc(OCC(=O)Nc2cc(-c3nc4cc(C)c(C)cc4o3)ccc2C)cc1,inactive
18,C[C@H](CO)N1C[C@H](C)[C@H](CN(C)C(=O)CCC(F)(F)F)OCCCC[C@H](C)Oc2ccc(NS(C)(=O)=O)cc2C1=O,active
19,CC(C)NC(=O)N(C)C[C@@H]1Oc2ccc(NS(=O)(=O)c3ccccc3)cc2C(=O)N([C@@H](C)CO)C[C@H]1C,inactive
20,C[C@H](CO)N1C[C@H](C)[C@H](CN(C)C(=O)Nc2ccc(C(F)(F)F)cc2)Oc2ccc(NC(=O)Nc3ccccc3)cc2C1=O,inactive
21,COc1cc(/C=C/C(=O)NCCc2ccc(O)cc2)ccc1O,inactive
22,O=c1c2ccccc2[nH]c(=S)n1CCN1CCC(=C(c2ccc(F)cc2)c2ccc(F)cc2)CC1,active
23,C[C@H]1CN([C@@H](C)CO)C(=O)CCCn2cc(nn2)CO[C@@H]1CN(C)S(=O)(=O)c1cccs1,inactive
24,CC(C)NC(=O)Nc1ccc2c(c1)C(=O)N([C@@H](C)CO)C[C@@H](C)[C@H](CN(C)C(=O)Cc1ccccc1)OCCCC[C@H](C)O2,inactive
25,Nc1nnc(SCC(=O)Nc2ccc(Cl)cc2O)s1,inactive

row,SMILES,outcome
1,Cc1noc(C)c1S(=O)(=O)Nc1ccc2c(c1)C(=O)N([C@H](C)CO)C[C@H](C)[C@H](CN(C)C(=O)CCC(F)(F)F)OCCCC[C@H](C)O2,active
2,C[C@H]1CN([C@@H](C)CO)C(=O)c2cccc(NC(=O)c3cnccn3)c2O[C@H]1CN(C)C(=O)Nc1ccccc1,inactive
3,Cc1cc(C(=O)c2ccccc2)ccc1OC(=O)COc1ccccc1[N+](=O)[O-],inactive
4,C[C@@H]1CN([C@@H](C)CO)C(=O)c2cc(NC(=O)Cc3ccccc3)ccc2O[C@@H](C)CCCCO[C@@H]1CN(C)C(=O)Nc1ccccc1,inactive
5,Cc1scc(C(=O)NCCc2ccc(S(N)(=O)=O)cc2)c1-c1ccccc1,inactive
6,CCCCc1nn(-c2ccccc2C(F)(F)F)c(=O)n1Cc1ccc(-c2ccccc2S(=O)(=O)NC(=O)c2sccc2C)cc1,active
7,CCOc1ccc(OCC(=O)Nc2cc(C)c(Cl)cc2OC)cc1,inactive
8,C[C@H](CO)N1C[C@H](C)[C@@H](CN(C)Cc2ccc(C(F)(F)F)cc2)Oc2ccc(NC(=O)CCN3CCOCC3)cc2C1=O,inactive
9,Cc1noc(C)c1S(=O)(=O)Nc1ccc2c(c1)CC(=O)N([C@@H](C)CO)C[C@H](C)[C@H](CN(C)S(=O)(=O)c1ccc(Cl)cc1)O2,inactive
10,C[C@@H]1CN([C@@H](C)CO)C(=O)Cc2cc(NC(=O)CCN3CCOCC3)ccc2O[C@@H]1CN(C)C(=O)Nc1cccc2ccccc12,inactive
11,Cc1nc(SCC(N)=O)c(C(N)=O)c(C)c1C,inactive
12,Cn1nnc(NC(=O)COc2ccc(Cl)cc2Cl)n1,inactive
13,C[C@@H]1CN([C@@H](C)CO)C(=O)c2cc(NC(=O)C3CCCCC3)ccc2O[C@@H]1CN(C)S(=O)(=O)c1ccc(F)cc1,inactive
14,C[C@@H]1CN([C@H](C)CO)C(=O)Cc2cc(NS(=O)(=O)c3cccs3)ccc2O[C@@H]1CN(C)C(=O)Nc1ccc(F)cc1,inactive
15,Cc1noc(C)c1S(=O)(=O)Nc1ccc2c(c1)C(=O)N([C@H](C)CO)C[C@@H](C)[C@H](CN(C)C(=O)NC(C)C)OCCCC[C@@H](C)O2,inactive
16,O=C(CCCCCCC(=O)NOCc1ccccc1)NO,inactive
17,C[C@@H]1CN([C@@H](C)CO)C(=O)c2cccc(NC(=O)c3ccc(-c4nccs4)cc3)c2O[C@H]1CN(C)C(=O)Nc1ccccc1,inactive
18,CCO[C@H]1OC(C(=O)O)=C[C@@H](C2CCCCC2)[C@@H]1CCCO,inactive
19,CC(C)NC(=O)Nc1ccc2c(c1)C(=O)N([C@@H](C)CO)C[C@H](C)[C@H](CN(C)C(=O)c1ccccc1)OCCCC[C@@H](C)O2,inactive
20,C[C@@H]1CN([C@H](C)CO)C(=O)c2cc(NS(=O)(=O)c3ccccc3)ccc2O[C@@H](C)CCCCO[C@@H]1CN(C)C(=O)CCC(F)(F)F,inactive
21,COc1cc(O[C@@H]2O[C@H](CO[C@H]3OC[C@](O)(COC(=O)c4ccc(O)c(OC)c4)[C@H]3O)[C@@H](O)[C@H](O)[C@H]2O)ccc1O,inactive
22,C=CC1c2cc(O)c(OC)cc2CCN1Cc1cccc(OC(F)(F)F)c1 (centres undefined),inactive
23,O=C(Nc1ccc(Cl)cc1C(=O)NCc1ccco1)c1ccco1,inactive
24,Nc1nnc(SCCN2C(=O)c3ccccc3S2(=O)=O)s1,inactive
